Records with an inconclusive call do not appear. Entries that show only a call come without a potency. Active and inactive are the calls of the source. Calls come from the whole dose curve.
Test: Cytotoxicity counterscreen for inhibitors of SARS-CoV-2 cell entry (AID 1645845); note: nearly all actives have a fitted effect of over 50% in size
Settings: cell viability (SARS-CoV-2 entry assay cells); series mostly up to 57.1 µM
How it was run: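 ATP-content luminescence (ATPLite 1step, 15 min RT) read after 48 h compound exposure of Expi293F cells stably expressing human ACE2; normalized to cells-only wells and media-only wells.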
Potency is the fitted concentration of half-maximal effect.

SMILES	Potency	activity change, negative = cytotoxicity
CC(C(=O)O)c1ccc2c(c1)Cc1cccnc1O2 (centres undefined)	inactive	
CC(C)(C)c1ccc(C(=O)CCCN2CCC(OC(c3ccccc3)c3ccccc3)CC2)cc1	inactive	
CCCc1nc(C)c2c(=O)[nH]c(-c3cc(S(=O)(=O)N4CCN(CC)CC4)ccc3OCC)nn12	inactive	
C=C1C(=C/C=C2\CCC[C@]3(C)[C@@H]([C@H](C)/C=C/[C@@H](O)C4CC4)CC[C@@H]23)C[C@@H](O)C[C@@H]1O	inactive	
O=C(CCCN1CCC(O)(c2ccc(Br)cc2)CC1)c1ccc(F)cc1	inactive	
O=C(O)[C@H](O)[C@@H](O)[C@H](O[C@@H]1O[C@H](CO)[C@H](O)[C@H](O)[C@H]1O)[C@H](O)CO	inactive	
O=C1NCCN1CCN1CCC(c2cn(-c3ccc(F)cc3)c3ccc(Cl)cc23)CC1	28.2 µM (active)	
CC1(C)S[C@@H]2[C@H](N=CN3CCCCCC3)C(=O)N2[C@H]1C(=O)O	inactive	
C[C@H](N)C(=O)N[C@@H](C)C(=O)NC1[C@H]2CN(c3nc4c(cc3F)c(=O)c(C(=O)O)cn4-c3ccc(F)cc3F)C[C@@H]12 (some centres undefined)	inactive	
C[C@@H](CN(C)C)CN1c2ccccc2Sc2ccccc21	inactive	
Oc1ccc(O)cc1	inactive	
OC(CCN1CCCCC1)(c1ccccc1)c1ccccc1	inactive	
CCO[C@@H]1O[C@H](C(COCc2ccccc2)OCc2ccccc2)[C@H](OCc2ccccc2)[C@H]1O (some centres undefined)	inactive	
N#C/C(=C1/SC[C@@H](c2ccc(Cl)cc2Cl)S1)n1ccnc1	inactive	
CCN(CCCc1ccccc1)CCCc1ccccc1	inactive	
CN(C)CCOc1ccccc1Cc1ccccc1	inactive	
Cc1ccc2c(Cl)cc(Cl)c(O)c2n1	inactive	
OC(CCN1CCCCC1)(c1ccccc1)C1CC2C=CC1C2 (centres undefined)	inactive	
CCn1c(=O)c2c(nc(C=Cc3ccc(OC)c(OC)c3)n2C)n(CC)c1=O	inactive	
C[C@]12CC[C@@H]3c4ccc(O)cc4CC[C@H]3[C@@H]1C[C@@H](O)[C@@H]2O	inactive	

SMILES	Potency	activity change, negative = cytotoxicity
Cc1ccc2nc(N)[nH]c(=O)c2c1Sc1ccncc1	inactive	
COc1cc(N)c(Cl)cc1C(=O)NC1CCN(Cc2ccccc2)CC1	inactive	
C/C(=C(\CCOP(=O)(O)O)SC(=O)c1ccccc1)N(C=O)Cc1cnc(C)nc1N		0.654% [at 5.25 µM] (inactive)
CN1CCC(=C2c3ccccc3CCc3cccnc32)CC1	inactive	
CCN[C@H]1C[C@H](C)S(=O)(=O)c2sc(S(N)(=O)=O)cc21	inactive	
CCOC(=O)C1=C[C@]2(CC)CCCN3CCc4c(n1c1ccccc41)[C@@H]32	inactive	
COc1cc(C(=O)OCCCN2CCCN(CCCOC(=O)c3cc(OC)c(OC)c(OC)c3)CC2)cc(OC)c1OC	inactive	
O=C(c1ccc(F)cc1)C1CCN(CCn2c(=O)[nH]c3ccccc3c2=O)CC1	inactive	
C#C[C@]1(OC(C)=O)CC[C@H]2[C@@H]3CCC4=C[C@@H](OC(C)=O)CC[C@@H]4[C@H]3CC[C@@]21C	inactive	
CCc1ccc(C(=O)C(C)CN2CCCCC2)cc1 (centres undefined)	inactive	
CCN(CC)CCCC(C)Nc1c2ccc(Cl)cc2nc2ccc(OC)cc12 (centres undefined)	inactive	
Clc1ccc2c(c1)CCc1cccnc1C2=C1CCNCC1	inactive	
CCCCCCc1ccc(O)cc1O	inactive	
CCN(CC)CCOCCOC(=O)C1(c2ccccc2)CCCC1	inactive	
CCCCN(CCCC)CCC(O)c1cc2c(Cl)cc(Cl)cc2c2cc(C(F)(F)F)ccc12 (centres undefined)	inactive	
CC(=O)c1ccc2c(c1)N(CCCN(C)C)c1ccccc1S2	inactive	
COc1ccc(CCN(C)CCCC(C#N)(c2cc(OC)c(OC)c(OC)c2)C(C)C)cc1OC (centres undefined)	inactive	
O=C(CCCCC(=O)Nc1c(I)cc(I)c(C(=O)O)c1I)Nc1c(I)cc(I)c(C(=O)O)c1I	inactive	
CC(=O)Oc1ccc(C(=C2CCCCC2)c2ccc(OC(C)=O)cc2)cc1	inactive	

Source: PubChem BioAssay (NCATS)
